# Source: PubChem BioAssay
# PLK1 PBD block: qHTS for Inhibitors of PLK1-PDB (polo-like kinase 1 - polo-box domain): Primary Screen; Serine/threonine-protein kinase PLK1 (Homo sapiens), P53350; Plk1 PBD binding of FITC phosphopeptide, fluorescence polarization; Potency, µM, actives largely listed as inhibitors; 360,000 tested, 2.8% active; also: series mostly up to about 57 µM; nearly all actives have a fitted effect of over 65% in size
# BAZ2B block: qHTS Assay for Inhibitors of BAZ2B; AlphaScreen BAZ2B-H3K14Ac peptide displacement; Potency, µM (doses to about 114 µM), actives largely listed as inhibitors; 360,000 tested, 4.4% active; also: nearly all actives have a fitted effect of over 60% in size
#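 Compounds, titrated to a top concentration of 110 uM, were incubated 30 min at room temperature with preformed BAZ2B/acetyl-K14 H3 peptide complex (50 nM each). Proximity signal was measured by AlphaScreen after 20 min with beads.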
# JMJD2A Tudor: qHTS Assay for Inhibitors of JMJD2A-Tudor Domain | AlphaScreen JMJD2A-Tudor / H3K4me3 peptide binding | AID 504339, 2011 | Potency, µM (series often up to 114 µM), hits mostly inhibitors | 390,000 tested, 4.4% active; also: nearly all actives have a fitted effect of over 50% in size
# Target sequence (O75164 whole entry, looked up, the tested form may be a part): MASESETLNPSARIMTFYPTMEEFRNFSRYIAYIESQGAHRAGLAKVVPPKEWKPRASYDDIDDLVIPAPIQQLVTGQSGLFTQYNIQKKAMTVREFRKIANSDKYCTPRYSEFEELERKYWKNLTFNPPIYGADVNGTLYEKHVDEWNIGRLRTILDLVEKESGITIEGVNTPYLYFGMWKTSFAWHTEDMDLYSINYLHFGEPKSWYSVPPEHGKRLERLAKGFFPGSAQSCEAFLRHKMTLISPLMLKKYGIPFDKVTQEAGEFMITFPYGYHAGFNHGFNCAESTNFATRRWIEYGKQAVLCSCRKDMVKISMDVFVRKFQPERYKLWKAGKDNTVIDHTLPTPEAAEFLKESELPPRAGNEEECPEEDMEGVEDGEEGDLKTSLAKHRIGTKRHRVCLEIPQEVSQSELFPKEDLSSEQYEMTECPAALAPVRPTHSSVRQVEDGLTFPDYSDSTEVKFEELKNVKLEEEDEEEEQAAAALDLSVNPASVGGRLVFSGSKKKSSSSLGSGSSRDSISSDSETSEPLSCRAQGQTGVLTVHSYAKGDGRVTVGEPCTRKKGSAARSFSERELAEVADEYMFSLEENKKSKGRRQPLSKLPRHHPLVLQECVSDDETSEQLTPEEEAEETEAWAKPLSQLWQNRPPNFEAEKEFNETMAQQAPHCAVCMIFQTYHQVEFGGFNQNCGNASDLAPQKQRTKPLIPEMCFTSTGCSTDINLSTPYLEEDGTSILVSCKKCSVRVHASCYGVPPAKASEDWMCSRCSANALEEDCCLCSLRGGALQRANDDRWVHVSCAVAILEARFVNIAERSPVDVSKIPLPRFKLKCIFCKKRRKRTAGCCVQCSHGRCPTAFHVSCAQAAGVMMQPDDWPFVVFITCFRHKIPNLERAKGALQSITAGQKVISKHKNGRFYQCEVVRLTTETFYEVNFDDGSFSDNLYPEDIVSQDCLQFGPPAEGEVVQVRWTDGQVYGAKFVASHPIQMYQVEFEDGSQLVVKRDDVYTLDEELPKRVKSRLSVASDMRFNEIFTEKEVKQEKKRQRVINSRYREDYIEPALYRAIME
# 12-LOX inh: Primary qHTS assay for inhibitors of human arachidonate 12S-lipoxygenase (ALOX12): Round 2; Polyunsaturated fatty acid lipoxygenase ALOX12 (Homo sapiens), P18054; purified 12hLO, xylenol orange hydroperoxide absorbance; Potency, µM (top dose mostly 108 µM), hits mostly inhibitors; 580,000 tested, 1.1% active; AID 1671190, 2021
#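 Hydroperoxide product was detected by ferrous iron/xylenol orange as the 573 to 405 nm absorbance ratio. Arachidonic acid at 40 uM (final) was turned over for 30 min at room temperature by 150 nM human 12hLO, pH 7.0 Hepes buffer, after 15 min compound preincubation.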
# HP1b chromo inh: HTS for Inhibitors of HP1-beta Chromodomain Interactions with Methylated Histone Tails | Potency, µM (doses to about 114 µM), actives largely listed as inhibitors | 390,000 tested, 0.56% active | AID 540317, 2011 | AlphaScreen HP1-beta / biotin-H3K9me3 peptide binding | Chromobox protein homolog 1 (Homo sapiens), P83916; also: nearly all actives have a fitted effect of over 70% in size
#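 AlphaScreen: HP1-beta (50 nM) preformed 30 min with biotin-H3(1-18)K9me3 peptide (50 nM) in PBS pH 7.4, 0.01% Tween-20. Compound added for 30 min at RT, then streptavidin donor/nickel chelate acceptor beads (10 ug/mL) for 30 min.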
# G9a block: qHTS Assay for Inhibitors of Histone Lysine Methyltransferase G9a; Potency, µM (titrated, usually from 102 µM), usual class: inhibitors; AID 504332, 2011; 350,000 tested, 8.8% active; Histone-lysine N-methyltransferase EHMT2 (Homo sapiens), Q96KQ7; G9a H3K9 monomethylation, AlphaScreen, 2 h; also: nearly all actives have a fitted effect of over 75% in size
#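 AlphaScreen read-out: biotin-H3K9 peptide (500 nM) methylation by 20 nM enzyme with 20 uM SAM, 2 h at room temperature after 15 min compound preincubation; anti-monomethyl H3K9 antibody plus donor/acceptor beads, 10 min dark.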
# A number is an active result; - = inactive; ? = inconclusive; . = not tested or not shown; [ ] = dose if it differs, or a comment. This is a sample that favours compounds with a hit; in the whole collection about 9% have one here. Calls follow the shape of the dose curve; as a rule, active = well fitted curve in the direction sought with a large enough effect; inconclusive = small, poorly fitted or top-dose-only effect, or another doubt; inactive = no such curve, though single readings can be large; an effect the other way counts as inactive or inconclusive.
SMILES,PLK1 PBD block,BAZ2B block,JMJD2A Tudor,12-LOX inh,HP1b chromo inh,G9a block
Cc1cc(NC(=O)CSc2cn(CCNC(=O)c3ccc(Cl)cc3)c3ccccc23)no1,-,-,-,-,-,?
COc1ccc(OC)c(NC(=O)c2nc(S(=O)(=O)Cc3ccc(F)cc3)ncc2Cl)c1,.,?,?,-,-,7.1µM
COc1ccc(-c2n[nH]c(=S)n2CC(C)C)cc1,-,-,4µM,?,-,1µM
CCSC1(SCC)N=C(N)C2(C#N)C(c3ccccc3)NC3=C(CCC3)C12C#N (stereo not drawn),-,-,-,-,-,?
COc1ccc(C2=Nc3ccccc3N(C(=O)c3ccc(C)cc3)C2C(=O)Nc2c(C)cccc2C)cc1 (stereo not drawn),-,.,.,0.794µM,.,.
Nc1c(C(=O)NCc2ccccc2)sc2nc(N3CCOCC3)c3c(c12)CCCC3,-,-,-,-,-,-[2.33 µM]
Cc1onc(-c2ccccc2Cl)c1C(=O)Nc1sc2c(c1C#N)CCC2,27µM,-,?,?,?,10µM
O=[N+]([O-])c1ccc(N2CCCCC2)s1,?,-,-,?,?,22.4µM
CCN(CC)c1ccc(NC(=O)c2ccccn2)cc1S(=O)(=O)Nc1ccccc1OC,6.7µM,?,56µM,?,?,2.5µM
Cc1ccc(-n2c(C)c([N+](=O)[O-])c3ccc(O)cc32)cc1,.,-,.,-,.,50.1µM
O=C(NC(=S)Nc1cccc(F)c1)c1cccc([N+](=O)[O-])c1,-,-,?,-,-,?
CC1CN(c2ncnc3c2oc2ccccc23)CC(C)O1 (stereo not drawn),-,?,-,?,-,50µM
CCN(CC)S(=O)(=O)c1ccc(NC2c3ccccc3C(=O)N2c2ccc(C)cn2)cc1 (stereo not drawn),-,-,-,-,-,39.8µM
C=CCn1c(-c2cccc(Cl)c2)n[nH]c1=S,-,-,10µM,?,-,2.8µM
CCSc1nnc(NC(=O)CSc2nccn2-c2cccc(C)c2C)s1,3.8µM,?,25µM,-,?,?
Cc1ccc2c(c1)c1c(n2CC(O)CNC2CCCC2)CCCC1 (stereo not drawn),-,45µM,18µM,?,?,20µM
COC(=O)c1ccc(Cc2ccc(C(=O)OC)o2)o1,-,-,-,-,-,?
CS(=O)(=O)N(CCc1ccccc1)CC(=O)NCc1ccccc1,-,-,-,-,-,.
COc1cc(OC)c2c(-c3cccc(-c4ccc(N(C)C)cc4)c3)cc(=O)oc2c1,-,.,10µM,-,?,8.9µM
Nc1nc(N)c2ncc(C(=O)CCc3ccccc3)nc2n1,4.7µM,?,14µM,?,-,40µM
COC(=O)[C@@H]1C[C@@H]2CC[C@@H](O)C[C@@H]2N1Cc1ccc(N2CCN(C)CC2)cc1,-,-,-,-,-,-[12.7 µM]
COc1cccc(CCC(=O)N2CCCC(c3[nH]ccc3C(N)=O)C2)c1 (stereo not drawn),.,.,.,-,.,.
CC(C)OCCCNC(=O)CN1CCN(Cc2ccccc2Cl)C1=O,3.4µM,-,-[11.4 µM],-,-,-
CNC(=O)Nc1ccc(Cn2cc(C(F)(F)F)ccc2=O)cc1,-,-,-,-,-,-
CCNc1nnc(SCc2nc(-c3ccc(F)cc3)no2)s1,.,.,.,-,.,.
SMILES,PLK1 PBD block,BAZ2B block,JMJD2A Tudor,12-LOX inh,HP1b chromo inh,G9a block
CC1(C)CC(=O)C2=C(C1)NC(=O)NC2c1ccccc1Cl (stereo not drawn),-,.,-,-,-,.
CCSc1ccc2nnc(-c3cccs3)n2n1,-,-,-,?,-,?
COCCNC(=O)c1cc(Br)ccc1Cl,-,-,-,-,-,-
Cc1ccc(S(=O)(=O)N/N=C/c2ccc(C#N)cc2)cc1,-,-,-,-,-,2.2µM
CC(C)c1ccc(NC(=O)C2C3C=CC(CC3)C2C(=O)O)cc1 (stereo not drawn),-,.,-,-,-,.
COc1ccc(COC(=O)c2c(C)nn(-c3ccccc3)c2Cl)cc1,-,-,-,-,-,-
Cc1ccc(NC(=O)C(C)SCc2nc3sc4c(c3c(=O)[nH]2)CCCC4)nc1 (stereo not drawn),-,-,-,-,-,-
CC(C)(C)c1ccc(CCNC(=O)C2CCCN(S(C)(=O)=O)C2)cc1 (stereo not drawn),.,.,.,-,.,.
COc1cccc(CCNc2ncnc3sc(C(=O)N4CCN(C)CC4)c(C)c23)c1,.,.,.,-,.,.
Cc1[nH]c2c(ccc3ccccc32)c1C1C(CCN)C1(C)C (stereo not drawn),-,56µM,56µM,?,-,-
CN(Cc1ccco1)S(=O)(=O)c1ccc(CN2C(=O)c3cccnc3C2=O)s1,26.7µM,-,31.6µM,?,-,?
CCC(=O)N1CCCN(CCN(C)C)c2ccccc21,.,.,.,-,.,.
O=C(Nc1ccc(F)c([N+](=O)[O-])c1)C(=O)c1c(O)[nH]c2ccccc12,-,?,-,-,-,28µM
Cn1c(=O)c2c(ncn2CC(=O)Nc2cccc(S(=O)(=O)Nc3ccccc3F)c2)n(C)c1=O,29.9µM,-,-,?,?,.
CCOc1ccc(NC(=S)NNC(=O)c2ccc(Br)cc2)cc1,?,-,?,?,-,35µM
COc1cc(C2C(=O)N(C3CCCCCC3)CC(=O)N2Cc2ccccc2)ccc1OC(C)C (stereo not drawn),.,-,-,-,-,-
CN(C)C(=O)COc1ccc(S(=O)(=O)c2ccc(OCC(=O)N(C)C)cc2)cc1,-,-,-,-,-,50.1µM
Cc1ccc(CNC(=O)N2CCC3(CC2)CC(N(C(=O)NC(C)C)C2CC2)CCO3)cc1 (stereo not drawn),.,.,.,-,.,.
CCN(CC)CCN1C(=O)C(O)=C(C(=O)c2cc3ccccc3o2)C1c1cccnc1 (stereo not drawn),-,-,-[11.4 µM],-,-,89µM
COc1ccccc1CNc1ncnc2cc(OC)c(OC)cc12,-,-,-,?,-,31.6µM
Cc1nnc(NC(=O)CSc2ccc([N+](=O)[O-])cn2)s1,-,-,-,-,-,?
O=C(c1ccccc1)c1ccccn1,-,-,-,-,-,-
